# Bioassay records: PubChem BioAssay, National Center for Advancing Translational Sciences (NCATS)
# Compounds with a hit are over-represented: about 21% of the library has one in this group of screens.
# Pf growth 48h – P. falciparum growth inhibition at 48 hours (one generation) | P. falciparum luciferase growth in erythrocytes, 48 h | Potency, µM (titrated, usually from 28.7 µM), actives largely listed as inhibitors | 310,000 compounds, 5.9% hits | AID 504832
#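 A one-generation exposure of luciferase-tagged malaria parasites in RPMI 1640/Albumax erythrocyte culture, 37 C and 5% CO2. Inhibition is inferred from decreased luminescence after adding detection reagent.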
# Sm TGR inh – inhibitors of Schistosoma mansoni thioredoxin glutathione reductase. Q962Y6. purified TGR, DTNB reduction, TNB absorbance 405 nm. Potency, µM (highest dose often 114 µM), hits mostly inhibitors. 360,000 compounds, 3% hits. AID 485364; further: nearly all actives have a fitted effect of over 60% in size
#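 TGR 20 nM + NADPH 100 uM (dispensed conc.), cpd preinc 15 min RT; start with NADPH (500 uM addition) then DTNB (15 mM addition). Kinetic TNB absorbance, 405 nm filter. Four-parameter Hill fit across titration.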
# Cycloheximide cs – affects cycloheximide protein synthesis inhibition readout, counter-screen | 300,000 compounds, 12% hits | cell reporter, cycloheximide protein synthesis inhibition counterscreen | max response, %; in the data active means max response mostly above about 13%, no sharp cut-off; inactive means mostly below about 14%; further: read at 38.3 µM for the half of the compounds with a filed dose
# Shiga toxin inh – inhibitors of Shiga toxin in Vero cells; AID 2315; inhibition, % at 38.7 µM; Vero cells, Shiga toxin protein synthesis inhibition reporter; 290,000 compounds, 9.2% hits; in the data active means inhibition mostly above about 28%, no sharp cut-off; inactive means mostly below about 43%
# NS1 function inh – blocks influenza NS1 protein function | Potency, µM (titrated, usually from 46.1 µM) | 270,000 compounds, 0.4% hits | AID 2326; calls by dose curve; further: actives are rising curves; nearly all actives have a fitted effect of over 50% in size
#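 S. cerevisiae expressing influenza A NS1, grown in glucose, washed, then diluted 1:100 into pH 6.0 -URA galactose medium with 23 nl compound. Growth recovery read as OD600; NS1-free strain serves as control.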
# Pf growth 96h – inhibits malaria parasite growth, 96 h; AID 504834; Potency, µM (highest dose often 28.7 µM), actives largely listed as inhibitors; 320,000 compounds, 6.9% hits; P. falciparum luciferase reporter growth, 96 h
#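 Cell-based qHTS: luciferase-tagged P. falciparum in erythrocytes (2% hematocrit, 0.05% parasitemia final) incubated with compounds for 96 hours, 37 C, 5% CO2; luciferase detection reagent then added and luminescence measured.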
# A number is an active result; n = inactive; u = inconclusive; x = not tested or not shown; [ ] = dose if it differs, or a comment. Unless noted, the call rests on the fitted dose curve; in most records, active means well fitted curve in the direction sought with a large enough effect; inconclusive means small, poorly fitted or top-dose-only effect, or another doubt; inactive means no such curve, though single readings can be large; an effect the other way counts as inactive or inconclusive.
SMILES,Pf growth 48h,Sm TGR inh,Cycloheximide cs,Shiga toxin inh,NS1 function inh,Pf growth 96h
CCOC(=O)N1CCN(C(=O)c2cc(COc3ccc(OC)cc3Cl)on2)CC1,u,u,70,105,n,u
Cc1cccc(NC(=O)c2c(C)oc3ncnc(N4CCCCC4)c23)c1C,x,n,x,x,x,x
COc1ccc(C(=O)c2nccc3ccccc23)cc1,n,n,37,n,x,n
Cc1ccc2nc(SC(C)C(=O)N3CC(C)OC(C)C3)[nH]c2c1 (centres undefined),u,n,n,n,x,n
CC(=O)N(CCC(Cc1ccccc1)c1ccco1)Cc1ccco1 (centres undefined),u,22.4µM,n,n,n,u
COc1ccc(-c2c(C)nn3c(C(F)(F)F)cc(-c4ccccc4)nc23)cc1,x,n,x,x,x,x
COC(=O)c1ccc(C(=O)N2CCCC(N3CCN(c4ccc(F)cc4)CC3)C2)nc1 (centres undefined),n,n,n,n,n,u
CCN(CC)C(=O)Cn1c(C)c(/C=C/c2cc[n+](C)cc2)c2ccccc21,1.7µM,n,n,n,n,u
COc1cccc(N2CCN(C(=O)C3CCN(S(=O)(=O)c4cn(C)cn4)CC3)CC2)c1,x,n,x,x,x,x
COC(=O)c1ccc2c(c1O)C(=O)c1ccccc1C2=O,x,n,39.3,64.1,n,4.15µM
CC(C)c1ccc(NC(=O)CSc2ncnc3c2sc2ccccc23)cc1,x,n,x,x,x,x
Cc1nn(C)c(Oc2cccc(C(F)(F)F)c2)c1C=O,n,n,n,n,x,n
Cn1cc(C(=O)Nc2ccc3c(c2)CCC3)cn1,n,n,56,75,n,n
COc1ccc(S(=O)(=O)Oc2ccc3ccccc3c2)cc1,n,n,23,23,n,u
COC(=O)c1cc2sc(Cl)cc2n1Cc1nc(-c2ccccc2F)oc1C,x,n,x,x,x,x
CCOc1ccccc1C1CC(c2cccs2)=NN1S(C)(=O)=O (centres undefined),n,4µM,n,n,n,n[5.75 µM]
CC(C)C(NC(=O)C1CCCCC1)C(=O)NCCc1ccccc1 (centres undefined),n,n,n,n,x,u
O=C(COC(=O)c1nc(Cl)c(Cl)c(Cl)c1Cl)NCc1ccccc1,n,4µM,x,x,x,n
O=C(O)c1cccc(S(=O)(=O)N2CCN(c3ccccn3)CC2)c1,n,n,n,n,n,n
COc1ccc(OC)c(NC(=O)COc2ccc(Br)cc2)c1,n,n,n,n,n,n
Cc1sc2ncn(CC(=O)Nc3ccc(F)cc3Cl)c(=O)c2c1S(=O)(=O)N1CCN(c2ncccn2)CC1,x,n,x,x,x,x
O=C(/C=C/c1ccc(Cl)cc1Cl)n1cccn1,n,n,n,n,n,u
COc1cc(/C=C/C(=O)OCC(=O)NCc2ccccc2OC)ccc1O,u,n,x,x,x,n
CCCNC(=O)CN1C(=O)c2ccccc2Sc2ncccc21,n,n,n,n,n,n
CCOC1(/N=C(\C)NS(=O)(=O)c2ccc(Cl)cc2)C(C)=CC(=O)C=C1C,n,n,n,n,x,n
SMILES,Pf growth 48h,Sm TGR inh,Cycloheximide cs,Shiga toxin inh,NS1 function inh,Pf growth 96h
O=C(O)CCC1CCCC1,x,x,n,n,x,x
COc1cc(/C=C(/C#N)c2nc3ccccc3[nH]2)ccc1OC(=O)c1ccco1,n,n,27.6,81.6,n,n
COc1ccc(OC)c(C(C(=O)NCc2ccco2)N(C(=O)Cn2nnc3ccccc32)C(C)C)c1 (centres undefined),u,n,n,n,n,n
C/C(=N\NC(=O)COc1ccccc1[N+](=O)[O-])c1cccs1,n,n,43.3,65.7,x,n
CS(=O)(=O)c1ccc(C(=O)N2CCN(C(=O)c3ccco3)CC2)cc1,n,n,x,x,x,n
CCOc1ccccc1C(=O)Nc1ccc2nc(N3CCN(c4ncccn4)CC3)cc(C)c2c1,x,x,x,x,n,x
CCn1c2ccccc2c2nnc(NCCCO)nc21,x,x,x,x,n,x
CCN1Cc2cccc(C(=O)Nc3ccc(F)cc3)c2C1=O,x,n,x,x,x,x
CSc1ccc(CNC(=O)c2cc3c(=O)n(Cc4ccco4)ccc3nc2C)cc1,x,45µM,x,x,x,x
CCC1=C(OC(=O)N(CC)CC)N2C(=O)OC(=NCC(=O)OC)[C@]2(C)[C@H]2C1=CC[C@H]1C(=O)N(CC(=O)OC)C(=O)[C@H]12,n,n,n,n,n,n
